Screens: PubChem, several laboratories
HGIII-sPLA2 inh = human group III sPLA2 inhibitors, primary screen, biochemical, QFRET, BODIPY PC-A2 liposome substrate; 0.56% of 370,000 active; QFRET BODIPY PC-A2 liposome hydrolysis, fluorescence; Group 3 secretory phospholipase A2 (Homo sapiens), Q9NZ20; inhibition, % at 12.2 µM; AID 743126, 2013;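 active means inhibition above mean plus 3 SD of compounds lying within the high and low control bounds, cut at about 19% in these data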;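 further: 0% = median of test compound wells and 100% = no enzyme DMSO wells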
NR3A LBD binder = binders of NR3A ligand-binding domain, primary screen, biophysical, differential scanning fluorimetry, uHTS; 2.5% of 340,000 active; Tm shift relative to glycine control, % at 25 µM; NR3A LBD differential scanning fluorimetry, Tm shift; 0% = protein alone, 100% = glycine-bound protein; Glutamate receptor ionotropic, NMDA 3A (GRIN3A) ligand-binding domain;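 active means melting temperature shift of at least 10% of the positive control shift, at one fixed dose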
UBC9 SUMO inh = inhibitors of in vitro SUMOylation cascade, primary screen, biochemical, HTRF, uHTS | SUMO-conjugating enzyme UBC9 (Homo sapiens), P63279 | HTRF SUMOylation assay, SAE1/SAE2 + UBC9 | inhibition, % at 35 µM | 0.36% of 290,000 active | AID 2006, 2009; in the data active means inhibition above about 50%, passing the limit was not always enough
Target sequence (P63279 whole entry, looked up): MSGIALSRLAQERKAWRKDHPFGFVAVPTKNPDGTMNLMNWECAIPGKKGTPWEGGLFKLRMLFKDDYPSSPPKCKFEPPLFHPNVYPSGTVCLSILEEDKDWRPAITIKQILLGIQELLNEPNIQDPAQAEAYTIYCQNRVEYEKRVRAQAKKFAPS
UBC13 polyUb = UBC13 polyubiquitin chain formation inhibitors, primary screen, biochemical, TR-FRET, uHTS; inhibition, % at 20 µM; AID 485273, 2010; 0.47% of 330,000 active; Ubiquitin-conjugating enzyme E2 N (Homo sapiens), P61088; in the data active means inhibition above about 45%, passing the limit was not always enough
Target sequence (P61088 whole entry, looked up): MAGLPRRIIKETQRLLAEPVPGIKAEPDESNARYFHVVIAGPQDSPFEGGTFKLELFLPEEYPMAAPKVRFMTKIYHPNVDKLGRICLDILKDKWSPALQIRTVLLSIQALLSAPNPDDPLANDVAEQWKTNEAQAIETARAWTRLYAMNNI
The depositor's hits bear a star; nt = no result shown. Only some compounds are listed: those with a hit (about 3.3% of all), similar ones and a draw of the others.

SMILES	HGIII-sPLA2 inh	NR3A LBD binder	UBC9 SUMO inh	UBC13 polyUb
CCCc1c(C(=O)N/N=C(\C)c2ccccc2O)nnn1-c1nonc1N	15.5	nt	nt	nt
NC(=O)C1CCN(c2ncc(Br)cn2)CC1	1.8	nt	nt	nt
COc1ccc(/C=C/C(=O)c2ccc(O)cc2)cc1	-3.5	11.0*	2.4	-1.6
O=C(NCc1ccc(C(=O)NCC2CCCO2)cc1)c1cccc(Br)c1 (configuration not stated)	8.1	nt	nt	nt
CCOC(=O)c1ccc(NC(=O)c2ccc(NS(C)(=O)=O)cc2)cc1	-11.7	15.9*	-9.1	-2.4
COCCCn1c(C(=O)N2CC(C)OC(C)C2)cc2c(=O)n3ccccc3nc21 (configuration not stated)	5.6	0.3	54.3*	11.2
Cc1csc(NC(=O)c2cc3c(s2)-c2ccccc2OC3)n1	-0.7	10.3*	16.2	28.3
Cc1cccc(OCc2nnc(N)s2)c1C	0.1	12.2*	1.1	9.9
CC(C)[C@H](N)c1cn([C@@H](CO)C(=O)N2CCNCC2)nn1	5.5	-1.6	nt	-1.5
COc1ccccc1NC(=O)NNC(=O)c1ccc2ccccc2c1	-3.2	-0.3	5.0	14.8
O=C(OCC#CCSc1nnc(-c2cccc3ccccc23)o1)C1CC1	-24.1	nt	nt	nt
O=C(NCc1ccc(Cl)cc1)C1=Cc2cc(Cl)ccc2OC1	-11.5	0.8	-14.4	3.6
Cc1cc(C)c(/C=N/NC(=O)c2nnn(-c3nonc3N)c2COc2ccc(F)cc2)c(C)c1	-0.6	26.3*	-15.1	-6.7
C#CCNC(=O)C[C@@H]1C(=O)N(CC=C)C2=CCCCC[C@]21C(=O)OC	2.5	nt	nt	nt
COC(=O)NNC(=O)c1ccc(Cl)cc1Cl	0.0	-1.5	-4.4	-2.7
CCOc1ccc(CCN2C(=S)N([C@@H](CC(C)C)CN3CCCC3CN3C(=S)NC[C@@H]3Cc3ccc(O)cc3)C[C@@H]2Cc2ccc(O)cc2)cc1 (some centres not stated)	-13.3	34.5*	nt	nt
Cc1ccc(C(=O)N2CCC(Oc3cccnc3)CC2)cc1	2.8	nt	nt	nt
CCOc1ccc(NC(=O)CNc2ccc(C)cc2Cl)cc1	-8.8	34.0*	-14.4	6.1
Cc1n[nH]c(C)c1S(=O)(=O)NC(C)Cc1ccccn1 (configuration not stated)	9.8	nt	nt	nt
COc1ccc(C=Nn2c(-c3ccc(F)cc3)n[nH]c2=S)c(OC)c1OC	-0.2	nt	nt	nt
COc1ccccc1CN1C(=O)CNC1=S	nt	2.4	1.0	-0.2
Cc1ccc(C)c(NC(=O)CSc2nc3nc(-c4cccs4)cc(C(F)(F)F)c3c(=O)[nH]2)c1	-6.5	8.8	28.3	10.9
CS(=O)(=O)N1CCN(c2ccccc2NC(=O)c2cc(Br)ccc2Cl)CC1	4.8	0.2	-2.8	1.3
Cc1ccc(N(C)S(=O)(=O)c2c[nH]c3ccc([N+](=O)[O-])cc23)cc1	-22.6	117.0*	-4.5	8.4
Clc1ccc(/C=N\Nc2ccccc2)cc1	5.7	10.5*	10.0	3.9
SMILES	HGIII-sPLA2 inh	NR3A LBD binder	UBC9 SUMO inh	UBC13 polyUb
Cc1ccc(S(=O)(=O)Nc2ccc(Cl)cc2)cc1NC(=O)c1cc2c(s1)CCCC2	-56.4	12.3*	-7.8	8.8
C[C@H]1COc2cc(F)ccc2S(=O)(=O)N1C	6.0	nt	nt	nt
COC(=O)CN1C(=S)N(c2ccc(Cl)cc2)C(=O)C1CC(=O)Nc1ccc(Cl)cc1 (configuration not stated)	-7.2	20.4*	-12.2	5.9
Cc1ccc(CSc2nnc(-c3cc(-c4ccc(F)cc4)n[nH]3)n2N)cc1	4.5	nt	nt	nt
Cc1ccc(/C=C/c2nc3ccccc3c(=O)[nH]2)cc1	-2.8	-1.0	26.9	7.8
Cc1ccc(NC(CC(=O)c2ccccc2)C(=O)O)cc1Cl (configuration not stated)	-5.5	-4.9	1.3	-9.1
O=C(Nc1ccc(C(O)(C(F)(F)F)C(F)(F)F)cc1)c1ccc(Cl)c([N+](=O)[O-])c1	-22.6	12.6*	-19.3	9.3
COc1ccccc1-c1ccc(Nc2cccc(C(C)=O)c2)nn1	-0.1	11.1*	-1.0	-3.0
O=C(Nc1cc(-c2ccccc2)[nH]n1)c1ccccc1F	-10.1	24.3*	11.1	4.6
Cc1cc(NC(=O)CSc2nc3cc(C(=O)NCCCOC(C)C)ccc3c(=O)n2Cc2ccco2)no1	0.0	-2.2	50.5*	9.5
